The supplement of paper PMC10849652
Targets with a hit are over-represented here; the source holds about 8,800 in all. About 0.5% of all pairs of compound and target were hits. Unmarked numbers belong to inactive results.

What was measured:
Experiment in all cases: log2 fold change, soluble protein after heating vs DMSO (PISA); higher = thermal stabilisation; K562 lysate, 10 uM; active = over 0.2 and 3.5 SD of the protein, either way, in both replicates (recomputed)
[1] = compound: C1=CC=C(C=C1)[C@H](COC2=CC3=C(C=C2)NC(=O)N3)NC(=O)C4=CC=CN(C4=O)CC5=CC(=C(C=C5)F)F
Summary of the method: (§1)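 A 30 min treatment with 10 μM compound was applied to crude K562 extract at 1 mg/mL protein in PBS pH 7.4 with 1 mM MgCl2. Heating for 3 min spanned 48°C-58°C, after which aliquots were pooled, adjusted to 0.5% NP-40 at 4°C and spun at 21,000xg for 90 min. TMTpro 16plex LC-MS/MS of the supernatant, with channel sums equalised, gave values recorded as log-two fold change in thermal stability against solvent controls, from duplicates.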

[2] = compound: CC1=C(SC2=C1C(=N[C@H](C3=NN=C(N32)C)CC(=O)N)C4=CC=C(C=C4)Cl)C
Summary of the method: as §1

[3] = compound: CC1=C2C(=CC=C1)N=C(N(C2=O)C3=CC=CC=C3C)CN4C=NC5=C(N=CN=C54)N
Summary of the method: as §1

[4] = compound: Cc1sc2c(c1C)C(c1ccc(Cl)cc1)=N[C@@H](CC(=O)OC(C)(C)C)c1nnc(C)n1-2
Summary of the method: as §1

[5] = compound: c1ccc([C@@H]2C[C@H]2NC2CCNCC2)cc1
Summary of the method: as §1

Sequence of UniProt Q9UBN7 (Q9UBN7 whole entry, looked up): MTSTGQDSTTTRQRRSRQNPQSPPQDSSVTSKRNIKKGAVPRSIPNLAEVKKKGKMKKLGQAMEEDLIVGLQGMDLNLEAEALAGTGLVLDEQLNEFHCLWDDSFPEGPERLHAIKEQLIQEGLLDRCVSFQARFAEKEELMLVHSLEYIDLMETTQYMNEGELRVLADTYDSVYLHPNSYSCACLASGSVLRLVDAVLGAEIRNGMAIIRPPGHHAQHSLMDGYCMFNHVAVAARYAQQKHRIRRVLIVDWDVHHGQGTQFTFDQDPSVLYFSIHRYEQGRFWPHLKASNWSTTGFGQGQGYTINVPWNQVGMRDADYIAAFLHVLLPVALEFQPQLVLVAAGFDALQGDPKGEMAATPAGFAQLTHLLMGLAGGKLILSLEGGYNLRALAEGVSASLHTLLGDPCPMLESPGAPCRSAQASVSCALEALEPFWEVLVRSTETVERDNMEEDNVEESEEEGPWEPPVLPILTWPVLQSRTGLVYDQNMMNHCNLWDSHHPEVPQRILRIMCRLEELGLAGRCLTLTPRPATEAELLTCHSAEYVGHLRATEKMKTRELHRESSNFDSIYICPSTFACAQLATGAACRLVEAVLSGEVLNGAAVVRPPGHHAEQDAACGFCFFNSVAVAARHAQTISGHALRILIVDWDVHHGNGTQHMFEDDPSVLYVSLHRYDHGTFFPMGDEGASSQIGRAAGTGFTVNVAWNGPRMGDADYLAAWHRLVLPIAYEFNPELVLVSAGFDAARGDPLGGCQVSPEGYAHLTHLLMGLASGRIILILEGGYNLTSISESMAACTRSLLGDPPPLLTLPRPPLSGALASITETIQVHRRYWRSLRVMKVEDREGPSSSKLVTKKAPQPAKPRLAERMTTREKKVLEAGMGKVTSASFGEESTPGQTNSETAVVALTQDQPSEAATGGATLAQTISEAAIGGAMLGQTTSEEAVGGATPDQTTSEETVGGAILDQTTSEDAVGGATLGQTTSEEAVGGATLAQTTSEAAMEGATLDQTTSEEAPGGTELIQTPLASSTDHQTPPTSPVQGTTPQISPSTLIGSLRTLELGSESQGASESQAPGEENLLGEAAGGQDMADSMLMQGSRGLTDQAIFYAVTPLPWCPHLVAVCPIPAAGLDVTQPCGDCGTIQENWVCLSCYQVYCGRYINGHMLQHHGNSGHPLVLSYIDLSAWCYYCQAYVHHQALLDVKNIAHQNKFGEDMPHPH
Sequence of UniProt Q13418 (Q13418 whole entry, looked up): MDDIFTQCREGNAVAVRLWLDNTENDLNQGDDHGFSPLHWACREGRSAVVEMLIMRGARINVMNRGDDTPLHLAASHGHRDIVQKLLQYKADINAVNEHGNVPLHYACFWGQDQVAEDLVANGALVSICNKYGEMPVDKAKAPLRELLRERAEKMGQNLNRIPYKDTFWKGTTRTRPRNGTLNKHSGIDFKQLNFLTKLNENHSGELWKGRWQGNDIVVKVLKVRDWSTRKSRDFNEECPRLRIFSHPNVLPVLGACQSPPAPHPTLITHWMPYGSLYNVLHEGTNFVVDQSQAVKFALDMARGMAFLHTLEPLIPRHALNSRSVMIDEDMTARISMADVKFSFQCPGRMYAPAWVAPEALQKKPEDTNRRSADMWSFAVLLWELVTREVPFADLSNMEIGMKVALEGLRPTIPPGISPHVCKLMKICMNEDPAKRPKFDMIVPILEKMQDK
Sequence of UniProt Q13478 (Q13478 whole entry, looked up): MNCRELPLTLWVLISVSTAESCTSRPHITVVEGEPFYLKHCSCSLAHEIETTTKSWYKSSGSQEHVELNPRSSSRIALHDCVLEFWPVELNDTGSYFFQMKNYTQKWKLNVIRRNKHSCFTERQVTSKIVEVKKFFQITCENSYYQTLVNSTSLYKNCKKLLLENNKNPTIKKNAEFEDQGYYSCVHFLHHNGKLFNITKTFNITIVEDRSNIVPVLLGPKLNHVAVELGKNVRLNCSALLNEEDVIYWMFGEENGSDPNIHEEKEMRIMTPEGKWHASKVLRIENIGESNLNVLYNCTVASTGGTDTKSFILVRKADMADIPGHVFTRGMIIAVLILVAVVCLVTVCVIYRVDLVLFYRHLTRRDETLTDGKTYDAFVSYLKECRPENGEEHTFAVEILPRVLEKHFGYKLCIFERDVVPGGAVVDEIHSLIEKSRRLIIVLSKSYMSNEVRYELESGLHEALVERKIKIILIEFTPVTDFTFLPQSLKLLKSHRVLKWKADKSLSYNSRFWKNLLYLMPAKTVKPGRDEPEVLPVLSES
Sequence of UniProt P51617 (P51617 whole entry, looked up): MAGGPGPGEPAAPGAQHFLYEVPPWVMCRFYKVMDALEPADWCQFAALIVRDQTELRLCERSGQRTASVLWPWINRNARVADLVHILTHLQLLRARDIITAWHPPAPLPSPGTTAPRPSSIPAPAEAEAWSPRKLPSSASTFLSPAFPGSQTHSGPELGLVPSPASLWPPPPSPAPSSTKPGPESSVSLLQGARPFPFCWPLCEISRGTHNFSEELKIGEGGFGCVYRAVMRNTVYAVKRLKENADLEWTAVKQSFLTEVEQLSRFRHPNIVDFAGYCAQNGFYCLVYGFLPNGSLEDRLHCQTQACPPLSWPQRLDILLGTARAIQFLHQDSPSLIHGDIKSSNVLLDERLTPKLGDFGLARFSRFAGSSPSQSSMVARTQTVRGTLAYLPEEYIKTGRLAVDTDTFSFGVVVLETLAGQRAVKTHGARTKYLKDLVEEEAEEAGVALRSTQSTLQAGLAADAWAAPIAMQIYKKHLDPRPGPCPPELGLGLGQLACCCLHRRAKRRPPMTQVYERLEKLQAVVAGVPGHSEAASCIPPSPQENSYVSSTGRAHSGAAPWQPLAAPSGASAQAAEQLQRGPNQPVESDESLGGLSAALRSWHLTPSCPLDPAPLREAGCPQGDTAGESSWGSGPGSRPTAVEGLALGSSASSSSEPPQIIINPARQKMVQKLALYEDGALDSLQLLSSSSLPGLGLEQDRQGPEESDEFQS
Sequence of UniProt Q9BXW7 (Q9BXW7 whole entry, looked up): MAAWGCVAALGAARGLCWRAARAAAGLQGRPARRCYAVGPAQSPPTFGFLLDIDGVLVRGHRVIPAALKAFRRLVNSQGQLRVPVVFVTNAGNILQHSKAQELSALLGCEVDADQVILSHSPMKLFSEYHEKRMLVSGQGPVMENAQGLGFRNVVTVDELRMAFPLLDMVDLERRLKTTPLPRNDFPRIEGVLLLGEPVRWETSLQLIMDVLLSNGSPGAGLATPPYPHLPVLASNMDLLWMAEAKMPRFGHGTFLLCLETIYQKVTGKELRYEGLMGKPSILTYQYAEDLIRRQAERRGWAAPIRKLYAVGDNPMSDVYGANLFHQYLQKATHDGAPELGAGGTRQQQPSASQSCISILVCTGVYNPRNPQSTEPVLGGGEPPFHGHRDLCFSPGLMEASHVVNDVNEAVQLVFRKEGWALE
Sequence of UniProt O14979 (O14979 whole entry, looked up): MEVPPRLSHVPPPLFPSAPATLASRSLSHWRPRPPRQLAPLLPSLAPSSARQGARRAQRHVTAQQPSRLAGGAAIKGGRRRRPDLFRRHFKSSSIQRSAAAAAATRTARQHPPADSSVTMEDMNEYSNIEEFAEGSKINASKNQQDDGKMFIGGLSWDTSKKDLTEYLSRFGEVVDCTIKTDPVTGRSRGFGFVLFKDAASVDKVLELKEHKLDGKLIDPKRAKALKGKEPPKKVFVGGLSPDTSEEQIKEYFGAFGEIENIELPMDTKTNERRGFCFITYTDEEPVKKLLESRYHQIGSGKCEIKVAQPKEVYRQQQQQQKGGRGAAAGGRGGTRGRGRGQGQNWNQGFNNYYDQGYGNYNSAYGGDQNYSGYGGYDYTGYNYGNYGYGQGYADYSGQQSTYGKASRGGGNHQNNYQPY
Sequence of UniProt P41252 (P41252 whole entry, looked up): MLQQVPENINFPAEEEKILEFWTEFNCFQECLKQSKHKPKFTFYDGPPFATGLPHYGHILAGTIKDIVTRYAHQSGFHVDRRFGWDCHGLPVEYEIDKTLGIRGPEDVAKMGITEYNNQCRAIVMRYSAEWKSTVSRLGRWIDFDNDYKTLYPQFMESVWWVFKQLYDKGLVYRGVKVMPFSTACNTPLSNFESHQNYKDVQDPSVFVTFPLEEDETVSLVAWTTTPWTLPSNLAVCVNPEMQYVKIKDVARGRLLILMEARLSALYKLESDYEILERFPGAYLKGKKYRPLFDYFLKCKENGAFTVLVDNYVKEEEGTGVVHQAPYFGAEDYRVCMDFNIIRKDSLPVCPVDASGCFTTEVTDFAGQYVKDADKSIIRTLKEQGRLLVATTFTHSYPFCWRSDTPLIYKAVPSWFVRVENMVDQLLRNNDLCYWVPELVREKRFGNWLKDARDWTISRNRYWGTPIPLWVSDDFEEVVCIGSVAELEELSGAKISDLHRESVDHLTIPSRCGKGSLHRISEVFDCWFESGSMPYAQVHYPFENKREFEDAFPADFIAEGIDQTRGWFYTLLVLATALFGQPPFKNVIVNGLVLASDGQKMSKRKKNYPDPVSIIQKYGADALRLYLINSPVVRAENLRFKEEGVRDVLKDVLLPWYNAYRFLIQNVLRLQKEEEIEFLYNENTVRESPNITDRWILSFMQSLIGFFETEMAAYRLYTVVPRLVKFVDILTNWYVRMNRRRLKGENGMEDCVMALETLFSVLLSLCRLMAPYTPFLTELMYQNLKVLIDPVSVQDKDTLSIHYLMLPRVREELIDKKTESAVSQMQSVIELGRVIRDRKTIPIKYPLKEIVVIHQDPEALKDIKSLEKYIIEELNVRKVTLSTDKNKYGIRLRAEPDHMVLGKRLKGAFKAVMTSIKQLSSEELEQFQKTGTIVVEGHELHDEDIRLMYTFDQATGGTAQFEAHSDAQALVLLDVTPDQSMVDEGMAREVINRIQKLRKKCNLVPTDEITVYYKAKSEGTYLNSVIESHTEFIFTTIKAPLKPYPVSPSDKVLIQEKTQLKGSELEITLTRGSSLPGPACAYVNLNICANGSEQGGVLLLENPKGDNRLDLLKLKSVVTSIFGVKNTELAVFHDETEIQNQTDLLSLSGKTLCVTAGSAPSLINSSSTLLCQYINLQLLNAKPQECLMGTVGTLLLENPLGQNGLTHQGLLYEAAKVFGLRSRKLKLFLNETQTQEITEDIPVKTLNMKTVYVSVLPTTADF

Row | Target | log2 fold change [1] | log2 fold change [2] | log2 fold change [3] | log2 fold change [4] | log2 fold change [5]
1 | ILK (UniProt Q13418) | -0.009 | -0.019 | 0.004 | 0.027 | -0.002
2 | IRAK1 (UniProt P51617) | -0.146 | -0.028 | -0.001 | 0.004 | 0.026
3 | HDAC6 (UniProt Q9UBN7) | 0.029 | 0.036 | -0.017 | -0.007 | 0.042
4 | IARS (UniProt P41252) | -0.027 | 0.026 | 0.025 | 0.066 | 0.047
5 | HSP90AA4P (UniProt Q58FG1) | 0.012 | 0.1 | -0.008 | -0.101 | -0.308
6 | HNRNPDL (UniProt O14979) | 0.033 | 0.002 | 0 | 0.048 | -0.071
7 | HDHD5 (UniProt Q9BXW7) | 0 | 0.071 | 0.032 | -0.05 | -0.012
8 | HSPB1 (UniProt P04792) | -0.091 | 0.002 | 0.002 | -0.017 | 0.028
9 | IL18R1 (UniProt Q13478) | -0.612 (active) | -0.103 | 0.119 | -0.094 | 0.052
